# Data published in PubChem BioAssay AID652016 (National Center for Advancing Translational Sciences (NCATS), 2013).
# Results filed as inconclusive are left out. Entries that show only a call come without a potency. The source made the active and inactive calls. Calls follow the shape of the dose curve; as a rule, active = well fitted inhibition curve with a large enough effect; inconclusive = small, poorly fitted or top-dose-only effect; inactive = flat fitted curve, though single readings scatter.
# Molecular target: Luciferin 4-monooxygenase (Photinus pyralis) (UniProt P08659)
# Sequence (P08659 whole entry, looked up): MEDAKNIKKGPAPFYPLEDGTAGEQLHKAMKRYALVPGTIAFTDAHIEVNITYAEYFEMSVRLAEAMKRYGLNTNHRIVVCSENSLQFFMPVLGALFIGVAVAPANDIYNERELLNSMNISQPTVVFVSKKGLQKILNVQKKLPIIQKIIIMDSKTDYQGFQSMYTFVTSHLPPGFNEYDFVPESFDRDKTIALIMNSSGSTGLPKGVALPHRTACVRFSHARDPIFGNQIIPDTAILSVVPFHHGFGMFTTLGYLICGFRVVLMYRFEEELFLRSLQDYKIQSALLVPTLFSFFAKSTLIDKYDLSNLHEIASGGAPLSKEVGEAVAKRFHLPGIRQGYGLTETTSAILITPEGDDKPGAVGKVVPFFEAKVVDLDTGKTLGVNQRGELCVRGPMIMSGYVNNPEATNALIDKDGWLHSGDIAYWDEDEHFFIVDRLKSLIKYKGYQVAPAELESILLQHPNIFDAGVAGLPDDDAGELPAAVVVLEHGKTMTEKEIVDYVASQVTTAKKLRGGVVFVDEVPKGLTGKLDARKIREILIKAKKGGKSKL
# Experiment: qHTS Assay for Inhibitors of Firefly Luciferase from the GSK Published Protein Kinase Inhibitor Set
# Conditions: purified firefly luciferase, luminescence inhibition; series mostly up to 57.5 µM
# Procedure, shortened: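 Purified P. pyralis luciferase, 10nM, with 10uM D-luciferin and 10uM ATP in 50mM Tris acetate pH 7.5, 10mM Mg acetate, 0.01% Tween-20, 0.05% BSA. Titration ~60uM to 300pM; luminescence read after about 5 min.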
# Potency is read from the fitted curve at half-maximal effect.
row,Compound,Potency
1,CC(=O)Nc1cccc(C#Cc2cncnc2Nc2ccc(OCc3cccc(F)c3)c(Cl)c2)c1,inactive
2,COc1ccc(-c2nn3ncccc3c2-c2ccnc(Nc3cccc(C(F)(F)F)c3)n2)cc1,inactive
3,Cn1cc(C=C2C(=O)Nc3cccnc32)c2ccccc21,14.6 µM (active)
4,O=S(=O)(CCOCc1ccc(-c2ccc3ncnc(Nc4ccc(OCc5cccc(F)c5)c(Cl)c4)c3c2)o1)c1ccccc1,inactive
5,N#Cc1c(NC(=O)CN2CCOCC2)sc2c1CCCC2,inactive
6,c1ccc(Nc2ncc(-c3ccccc3)o2)cc1,0.259 µM (active)
7,COC(=O)c1cncc(C=Cc2c(C)cc(O)cc2C)c1,inactive
8,Cc1nc(-c2ccccc2)n2nc(NCCCN3CCOCC3)ncc12,inactive
9,CCCN1CCC=C(c2ccc(Nc3nc(Nc4ccccc4C(N)=O)c4cc[nH]c4n3)c(C)c2)C1,inactive
10,COc1ccc2cc(-c3c(-c4ccncc4)nc(-c4ccc(S(C)=O)cc4C)n3C)ccc2c1 (stereo unspecified),inactive
11,CCc1nn2ncccc2c1-c1ccnc(NC2CC2)n1,inactive
12,CCn1c(-c2nonc2N)nc2c(C#CC(C)(C)O)nc(CN3CCCC3)cc21,inactive
13,CN(C)CCOc1ccc(-c2cc(-c3ccc4c(c3)CCC4=NO)c(-c3ccncc3)o2)cc1,inactive
14,Nc1nccc(-c2c(-c3ccc(F)cc3)nn3cc(C(F)(F)F)ccc23)n1,inactive
15,COc1cc2ncnc(Nc3ccc4c(cnn4Cc4ccccc4)c3)c2cc1OC,inactive
16,CN(C)c1ccc2[nH]c(O)c(C=Nc3ccc(S(N)(=O)=O)cc3)c2c1,inactive
